In PubChem BioAssay:
The source made the active and inactive calls.

Legend:
[1] = binders of probe aFSTL3 on microarray, primary screen, stem cell growth factor project, biochemical, small-molecule microarray, fluorescence 635/667 (AID 1064); conditions: higher = more signal;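 also: measures binding of the biotinylated anti-FSTL3 antibody to printed compounds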
[2] = binders from COS7 lysate, DM2A8 probe, primary screen, torsin A project, cell lysate, small-molecule microarray, fluorescence 635/667 (AID 1065); conditions: higher = more signal, COS7 lysate expressing mutant human TOR1A
[3] = binders of probe aFGF2 on microarray, primary screen, stem cell growth factor project, biochemical, small-molecule microarray, fluorescence 635/667 (AID 1067); conditions: higher = more signal;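 also: measures binding of biotinylated aFGF2 protein to printed compounds on slides; z-score merges feature fluorescence and signal-to-noise across triplicate slides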
[4] = binders of probe aFGF10 on microarray, primary screen, stem cell growth factor project, biochemical, small-molecule microarray, fluorescence 635/667 (AID 1071); conditions: higher = more signal;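 also: score merges 667 nm spot intensity and signal to noise from triplicate slides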
[5] = biological target: Neurogenic locus notch homolog protein 2 (Homo sapiens) (UniProt Q04721); experiment: Notch2 binders on small-molecule microarrays, primary screen, biochemical, small-molecule microarray, 635 nm fluorescence, stem cell growth factors (AID 1073); conditions: Notch2 binding, higher = more signal
[6] = biological target: Pro-neuregulin-1, membrane-bound isoform (Homo sapiens) (UniProt Q02297); experiment: NRG1 binders on small-molecule microarrays, primary screen, psychiatric disease protein project, biochemical, small-molecule microarray, fluorescence 635/667 (AID 1075); conditions: NRG1 binding, 635 nm fluorescence, higher = more signal;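 also: score combines 667 nm spot fluorescence with signal to noise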
[7] = test system: Neuregulin-1 EGF-like domain; experiment: binders of neuregulin-1 EGF-like domain, primary screen, biochemical, small-molecule microarray, 635 nm fluorescence (AID 1081); conditions: small-molecule microarray binding, higher = more signal;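 also: binding of the protein to compounds printed on small-molecule microarray slides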
[8] = FRG1 promoter luciferase signal modulators, primary screen, FRG1 inhibition for FSHD, cell-based, C2C12 myotubes, firefly/Renilla luciferase, luminescence (AID 1084); conditions: higher = more signal, called active from +8 up or from −8 down
[9] = binders of probe aFST on microarray, primary screen, stem cell growth factor project, biochemical, small-molecule microarray, fluorescence 635/667 (AID 1086); conditions: higher = more signal;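 also: score merges 667 nm fluorescence with signal-to-noise of each printed compound spot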
[10] = binders of probe aHhip on microarray, primary screen, stem cell growth factor project, biochemical, small-molecule microarray, fluorescence 635/667 (AID 1087); conditions: higher = more signal;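 also: score merges spot fluorescence at 667nm with spot signal to noise ratio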
[11] = test system: PRMT1 (protein arginine N-methyltransferase 1); experiment: PRMT1 binders on small-molecule microarrays, primary screen, biochemical, small-molecule microarray, 635 nm fluorescence (AID 1088); conditions: small-molecule microarray binding, higher = more signal;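 also: binding of Prmt1 protein to compounds spotted on small-molecule microarray slides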
[12] = yeast growth modulation, basal conditions, primary screen, YJM789 clinical isolate, OD600, 24 h (AID 1089);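 also: growth of clinical yeast isolate S. cerevisiae YJM 789 seeded 1000 cells per well; test concentration not given here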; conditions: S. cerevisiae YJM789 growth, higher = more signal, called active from +8 up or from −8 down
[13] = fission yeast growth modulation, primary screen, strain 972, OD600, 24 h, no modulator (AID 1090);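 also: basal condition with compound alone and no growth modifier present; test concentration not given here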; conditions: S. pombe 972 growth, higher = more signal, called active from +8 up or from −8 down
[14] = S. cerevisiae growth modulation with rapamycin, primary screen, strain BY4716, OD600, 96 h (AID 1091); conditions: higher = more signal, called active from +8 up or from −8 down; also: test concentration not given here
[15] = biological target: Torsin-1A-interacting protein 2 (Homo sapiens) (UniProt Q8NFQ8); experiment: LULL1 binders on small-molecule microarray, primary screen, cell lysate, human LULL1 lysate, 635/667 nm fluorescence (AID 1092); conditions: hLULL1 lysate binding, 635 nm fluorescence, higher = more signal;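 also: probe is lysate of COS7 cells overexpressing human LULL1; score merges per-feature 667 nm fluorescence with signal-to-noise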
[16] = E. coli growth modulation, two-sided OD650, primary screen, E. coli filamentation project, strain DRC41, 24 h (AID 1093); conditions: OD650, 24 h, higher = more signal, called active from +8 up or from −8 down;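 also: MC1000 strain lacking acrAB efflux and sulA so SOS filamentation is blocked; test concentration not given here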
[17] = small-molecule microarray binders of probe aLefty2, primary screen, biochemical, biotinylated probe, 635/667 nm fluorescence (AID 1094); conditions: higher = more signal;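 also: score merges spot fluorescence near 667 nm with spot signal-to-noise ratio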
[18] = test system: Noggin (protein binding on small-molecule microarray); experiment: Noggin binders on small-molecule microarray, primary screen, biochemical, 635/667 nm fluorescence (AID 1095); conditions: 635 nm fluorescence, higher = more signal;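 also: score merges 667 nm feature fluorescence with signal to noise over triplicate slides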
[19] = biological target: Neurogenic locus notch homolog protein 3 (Homo sapiens) (UniProt Q9UM47); experiment: NOTCH3 binders on small-molecule microarray, primary screen, biochemical, 635/667 nm fluorescence (AID 1096); conditions: NOTCH3 binding, 635 nm fluorescence, higher = more signal
[20] = small-molecule microarray binders of probe aEGFR, primary screen, biochemical, biotinylated probe, 635/667 nm fluorescence (AID 1097); conditions: higher = more signal;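 also: probe is a biotinylated anti-EGFR antibody binding compounds printed on slides; score combines fluorescence near 667 nm and signal to noise of each spot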

Neurogenic locus notch homolog protein 3 (Homo sapiens), sequence (Q9UM47 whole entry, looked up): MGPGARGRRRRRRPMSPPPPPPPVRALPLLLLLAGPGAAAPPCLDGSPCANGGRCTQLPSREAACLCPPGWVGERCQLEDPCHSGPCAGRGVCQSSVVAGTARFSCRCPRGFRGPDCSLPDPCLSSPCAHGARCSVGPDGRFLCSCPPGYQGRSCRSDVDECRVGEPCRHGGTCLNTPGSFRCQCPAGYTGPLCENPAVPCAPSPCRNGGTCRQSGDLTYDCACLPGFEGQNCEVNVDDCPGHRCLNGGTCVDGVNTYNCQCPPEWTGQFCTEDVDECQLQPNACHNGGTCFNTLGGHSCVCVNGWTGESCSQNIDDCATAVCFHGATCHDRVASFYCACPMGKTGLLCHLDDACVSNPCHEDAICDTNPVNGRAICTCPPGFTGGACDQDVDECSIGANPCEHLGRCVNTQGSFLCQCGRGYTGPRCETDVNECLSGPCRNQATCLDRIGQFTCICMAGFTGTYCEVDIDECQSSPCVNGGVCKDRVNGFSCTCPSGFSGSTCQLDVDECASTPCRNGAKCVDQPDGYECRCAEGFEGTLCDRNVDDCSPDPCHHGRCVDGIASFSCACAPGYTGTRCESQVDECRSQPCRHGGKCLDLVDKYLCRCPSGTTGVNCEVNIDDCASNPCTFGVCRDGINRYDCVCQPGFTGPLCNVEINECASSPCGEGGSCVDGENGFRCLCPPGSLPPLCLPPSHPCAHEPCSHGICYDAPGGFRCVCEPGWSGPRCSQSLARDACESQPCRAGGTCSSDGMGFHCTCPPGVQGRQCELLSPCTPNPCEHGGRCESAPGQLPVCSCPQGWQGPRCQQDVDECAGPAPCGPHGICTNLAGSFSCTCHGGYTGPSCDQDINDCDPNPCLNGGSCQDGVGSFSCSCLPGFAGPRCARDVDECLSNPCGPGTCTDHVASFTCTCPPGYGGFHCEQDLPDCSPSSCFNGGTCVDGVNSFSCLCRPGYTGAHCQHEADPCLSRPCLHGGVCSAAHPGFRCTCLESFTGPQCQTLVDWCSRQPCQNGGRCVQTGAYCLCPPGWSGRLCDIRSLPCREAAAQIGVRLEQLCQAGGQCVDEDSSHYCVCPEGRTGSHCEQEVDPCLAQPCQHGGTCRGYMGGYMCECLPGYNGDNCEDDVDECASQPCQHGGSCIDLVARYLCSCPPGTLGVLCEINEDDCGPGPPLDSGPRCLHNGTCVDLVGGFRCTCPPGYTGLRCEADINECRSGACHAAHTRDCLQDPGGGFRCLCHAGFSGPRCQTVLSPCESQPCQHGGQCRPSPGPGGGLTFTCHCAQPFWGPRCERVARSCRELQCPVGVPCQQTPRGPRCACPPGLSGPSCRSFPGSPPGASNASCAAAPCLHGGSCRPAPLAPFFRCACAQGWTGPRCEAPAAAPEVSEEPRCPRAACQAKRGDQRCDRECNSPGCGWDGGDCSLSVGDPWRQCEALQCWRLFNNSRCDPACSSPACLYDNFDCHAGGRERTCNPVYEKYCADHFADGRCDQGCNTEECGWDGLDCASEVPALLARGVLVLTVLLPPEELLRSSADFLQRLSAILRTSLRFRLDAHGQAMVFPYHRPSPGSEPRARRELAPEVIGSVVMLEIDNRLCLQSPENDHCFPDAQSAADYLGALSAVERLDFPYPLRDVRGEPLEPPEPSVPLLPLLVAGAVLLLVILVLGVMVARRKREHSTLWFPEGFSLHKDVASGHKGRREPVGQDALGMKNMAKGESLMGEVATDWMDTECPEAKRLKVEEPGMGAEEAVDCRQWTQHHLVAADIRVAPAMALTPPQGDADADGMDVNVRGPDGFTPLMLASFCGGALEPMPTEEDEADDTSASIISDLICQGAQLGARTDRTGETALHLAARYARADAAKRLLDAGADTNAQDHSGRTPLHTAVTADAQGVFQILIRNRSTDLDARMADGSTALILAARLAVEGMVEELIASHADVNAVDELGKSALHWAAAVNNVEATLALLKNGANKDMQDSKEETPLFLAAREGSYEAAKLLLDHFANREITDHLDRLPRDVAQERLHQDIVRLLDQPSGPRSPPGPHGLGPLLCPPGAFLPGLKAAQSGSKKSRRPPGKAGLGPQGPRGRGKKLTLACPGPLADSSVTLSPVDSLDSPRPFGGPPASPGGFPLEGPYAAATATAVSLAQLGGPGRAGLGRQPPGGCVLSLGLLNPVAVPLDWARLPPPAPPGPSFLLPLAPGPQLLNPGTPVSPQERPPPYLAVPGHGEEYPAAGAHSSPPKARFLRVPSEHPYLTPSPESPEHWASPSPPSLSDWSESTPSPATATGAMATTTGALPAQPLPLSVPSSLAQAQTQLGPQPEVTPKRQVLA
Torsin-1A-interacting protein 2 (Homo sapiens), sequence (Q8NFQ8 whole entry, looked up): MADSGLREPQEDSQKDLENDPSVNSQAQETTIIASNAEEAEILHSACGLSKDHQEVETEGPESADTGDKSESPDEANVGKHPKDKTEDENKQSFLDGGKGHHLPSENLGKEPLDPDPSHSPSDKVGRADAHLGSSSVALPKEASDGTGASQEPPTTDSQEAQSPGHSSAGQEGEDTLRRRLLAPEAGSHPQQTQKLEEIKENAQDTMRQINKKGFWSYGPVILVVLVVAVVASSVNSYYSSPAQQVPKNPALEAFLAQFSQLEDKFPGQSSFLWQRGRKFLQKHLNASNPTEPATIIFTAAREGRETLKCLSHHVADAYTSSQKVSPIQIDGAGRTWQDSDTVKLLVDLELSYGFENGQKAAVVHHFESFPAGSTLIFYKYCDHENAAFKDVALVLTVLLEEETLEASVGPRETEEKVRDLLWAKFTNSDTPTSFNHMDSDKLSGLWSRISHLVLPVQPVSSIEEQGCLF
Pro-neuregulin-1, membrane-bound isoform (Homo sapiens), sequence (Q02297 whole entry, looked up, the tested form may be a part, canonical isoform): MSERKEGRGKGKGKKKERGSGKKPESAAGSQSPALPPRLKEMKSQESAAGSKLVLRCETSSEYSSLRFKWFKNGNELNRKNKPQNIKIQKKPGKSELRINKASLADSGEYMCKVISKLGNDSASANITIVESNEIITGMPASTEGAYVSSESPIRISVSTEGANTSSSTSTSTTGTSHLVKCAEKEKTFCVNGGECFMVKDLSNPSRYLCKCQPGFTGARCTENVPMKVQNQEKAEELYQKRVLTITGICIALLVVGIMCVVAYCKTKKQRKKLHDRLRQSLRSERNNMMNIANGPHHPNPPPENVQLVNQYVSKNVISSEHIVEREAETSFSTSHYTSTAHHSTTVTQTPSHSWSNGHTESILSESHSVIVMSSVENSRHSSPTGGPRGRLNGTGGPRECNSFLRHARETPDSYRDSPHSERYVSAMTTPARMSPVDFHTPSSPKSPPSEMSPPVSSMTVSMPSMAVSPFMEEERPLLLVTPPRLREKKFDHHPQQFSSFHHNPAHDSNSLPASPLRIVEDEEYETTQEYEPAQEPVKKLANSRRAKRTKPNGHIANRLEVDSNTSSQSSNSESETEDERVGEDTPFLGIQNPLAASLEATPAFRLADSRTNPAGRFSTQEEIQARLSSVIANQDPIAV

SMILES	composite z-score [1]	composite z-score [2]	composite z-score [3]	composite z-score [4]	composite z-score [5]	composite z-score [6]	composite z-score [7]	z-score [8]	composite z-score [9]	composite z-score [10]	composite z-score [11]	z-score [12]	z-score [13]	z-score [14]	composite z-score [15]	z-score [16]	composite z-score [17]	composite z-score [18]	composite z-score [19]	composite z-score [20]
CCCCC(CC)C(O)C1C=CC2C(=O)N(c3ccccc3)C(=O)C2N1Nc1ccc([N+](=O)[O-])cc1 (stereo not given)	-0.294	0.153	0.141	0.848	1.73	1.88	1.26	-1.62 (inactive)	1.1	-0.234	1.55	-0.777 (inactive)	-0.126 (inactive)	1.44 (inactive)	3.65	-0.191 (inactive)	0.0958	0.547	1.03	0.11
COc1c(C)cc(-c2cc3c(c(Cc4ccccc4)n2)[Si](C(C)C)(C(C)C)OC3)cc1C	-0.148	0.0413	-0.0448	-0.108	0.64	-0.0762	-0.588	0.184 (inactive)	0.335	-0.0994	-0.13	0.784 (inactive)	0.567 (inactive)	1.04 (inactive)	0.323	-0.733 (inactive)	-0.157	0.529	0.598	-0.0509
[N-]=[N+]=Nc1ccccc1C[C@]1(C(=O)NCc2ccccc2)N=C(c2ccc(OCCCO)cc2)O[C@H]1c1ccccc1	0.0843	0.984	0.0898	0.584	1.61	1.86	1.2	-2.1 (inactive)	1.22	0.0515	1.56	-0.623 (inactive)	0.69 (inactive)	17.8 (active)	3.34	0.7 (inactive)	0.206	0.383	1.12	0.048
C=CC[C@@H](OC(=O)Nc1ccc(OC)cc1)c1ccc(OCCO)cc1	0.767	-1.54	-0.131	-0.805	-2.39	-0.682	0.0481	5.78 (inactive)	-1.25	0.0722	-0.424	-0.348 (inactive)	-3.59 (inactive)	0.126 (inactive)	-0.0818	0.743 (inactive)	-0.0304	-0.929	-0.801	-0.338
CC(C)C(=C=CC[C@H](O)c1ccc(OCCO)cc1)C[C@H](O)c1cc(Cl)cc(Cl)c1O	-0.321	1.35	-0.0076	0.85	0.869	1.31	1.24	-1.66 (inactive)	0.32	0.0722	1.4	0.297 (inactive)	-3.66 (inactive)	-0.558 (inactive)	1.78	0.192 (inactive)	0.0511	1.41	1.04	-0.008
Cc1ccc(S[C@]2(C(=O)NCC(F)(F)F)CC(=O)N(Cc3ccccc3)[C@@H]2c2ccc(CO)cc2)cc1	0.2	0.179	-0.158	-0.453	-0.851	0.248	0.463	-2.41 (inactive)	-0.543	-0.266	0.293	0.249 (inactive)	-1.2 (inactive)	-0.711 (inactive)	2.06	-1.68 (inactive)	-0.137	-0.92	-0.681	-0.178
COCCCNC(=O)[C@@H]1c2ccccc2C(=O)N(Cc2ccccc2C(F)(F)F)[C@H]1c1ccc(CO)cc1	0.6	0.054	-0.0284	-0.445	-0.356	0.068	1.16	0.421 (inactive)	0.0584	-0.0726	0.12	-0.409 (inactive)	-0.514 (inactive)	-0.368 (inactive)	0.73	0.598 (inactive)	-0.0855	-0.789	-0.941	-0.0146
C=C(COC)/C(=C/C[C@@H](OC(=O)c1ccncc1)c1ccc(CO)o1)c1cnc2ccccc2c1	-0.376	1.03	0.0235	1.2	1.73	1.5	1.34	0.487 (inactive)	0.668	0.115	1.55	-0.854 (inactive)	0.536 (inactive)	0.14 (inactive)	1.59	0.647 (inactive)	-0.112	1.88	1.02	-0.0059
O=C(CS)NCCCCCCNC(=O)[C@@H]1C[C@@H]2C(=O)N3CCC[C@H]3C(=O)N2[C@@H]1c1cccc(OCCO)c1	0.145	0.804	0.109	0.256	0.407	1.28	0.911	1.05 (inactive)	-0.022	-0.0645	1.35	-1.69 (inactive)	0.335 (inactive)	-0.365 (inactive)	2.35	1.2 (inactive)	0.177	0.488	1	0.0195
O=C1O[C@@H](c2ccccc2)[C@@H](c2ccccc2)N2[C@@H](c3ccccc3OCCO)[C@]3(C(=O)Nc4ccc(C#CCCO)cc43)[C@@H](C(=O)N3CCN(c4ncccn4)CC3)[C@H]12	-0.132	-0.167	-0.0004	0.608	1.34	1.56	1.13	-2.32 (inactive)	0.29	-0.069	1.55	1.75 (inactive)	-0.631 (inactive)	3.99 (inactive)	2.93	0.935 (inactive)	-0.0708	0.207	0.59	-0.0858
